The entries come from a sample that favours hits as a whole.
Dicer processing – human Dicer pre-microRNA cleavage inhibition; z-score at 25 µM; AID 1347074; cat-ELCCA pre-miR-21 Dicer processing, chemiluminescence; hits give high values; 47,000 compounds, 6% hits; in the data active means z-score above about 3, passing the limit was not always enough;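 further: higher signal means more uncleaved substrate so more Dicer inhibition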
Each line names hits and unclear results; the compound was inactive in the other large screens; ! = not confirmed by another sample.

Oc1ccccc1N=Nc1c(O)ccc2ccccc12	none
CCCCCOC(=O)Cn1nnc2sc3c(c2c1=O)CCC(C)C3 (stereo unspecified)	Dicer processing 3.5
O=S(=O)(c1ccc(-c2cc(C(F)(F)F)on2)s1)N1CCc2c([nH]c3ccc(F)cc23)C1	none
CCOC(=O)c1cc(=O)c2c(O)cccc2o1	none
Cc1ccc2oc3c(c(=O)c2c1)C(c1ccc(O)cc1)N(CCCN1CCOCC1)C3=O (stereo unspecified)	none
Oc1ccc(O)c(Sc2nnnn2-c2ccccc2)c1	Dicer processing 3.2
CCCCNC(=O)NS(=O)(=O)c1ccccc1Cl	none
C=CCNC(=O)c1c(NC(=O)c2ccco2)sc2c1CCC(C(C)(C)C)C2 (stereo unspecified)	none
O=C(NN1CC(=O)N(c2cc(Cl)cc(Cl)c2)CC1=O)c1cccs1	none
COCCn1cc2c(c1-c1ccccc1)c(=O)n(C)c(=O)n2C	none
CC(C)(C)c1cc(C(C)(C)C)n(-c2ccc(N3C(=O)COCC3=O)cc2)n1	none
O=C1C2ON(c3ccccc3)C(c3ccccc3O)C2C(=O)N1c1ccc(Br)cc1 (stereo unspecified)	Dicer processing 3.4
CSc1cc(C(F)(F)F)c(C(=O)Nc2cccc(C)c2C)cn1	none
O=C(O)c1cc(NCc2ccc3c(c2)OCO3)ccc1N1CCOCC1	none
CC1CCCN(C2CCN(Cc3ccccn3)CC2)C1 (stereo unspecified)	none
CCCC[C@@]1(C2CCCC2)Cc2cc(OCC(=O)O)c(Cl)c(Cl)c2C1=O	Dicer processing 4
O=S(=O)(Nc1nc(SCc2ccc(Cl)cc2)n[nH]1)c1cccs1	none
COc1ccc(N(C(=O)Nc2ccccc2Cl)C(CC(=O)C2CC2)c2ccccc2)cc1 (stereo unspecified)	none
COc1ccccc1-n1cnc2cc(NCc3ccncc3)ccc21	Dicer processing 5.3
O=C(c1ccco1)c1coc2ccc(O)cc12	Dicer processing 5.5
Cc1csc(-c2nc(-c3ccc(C(C)(C)C)cc3)no2)c1	none
COc1ccc(C2c3c(oc4ccccc4c3=O)C(=O)N2c2nncs2)cc1 (stereo unspecified)	none
COC(=O)c1cc(S(=O)(=O)C(C)C)cs1	none
Cc1ccc(C2Nn3c(C)nnc3SC2C(=O)Nc2cc(C)cc(C)c2)cc1 (stereo unspecified)	none
CCOC(=O)Cc1csc2nc(=O)c3c(C)c(C)sc3n12	none
CCOc1cccc(C2Nc3ccc(C)cc3-c3cc(C)nn32)c1O (stereo unspecified)	none
COc1cc(CNCCO)ccc1OCc1ccc(F)cc1	none
CC1(C)CC(=O)C2=C(C1)N=C1c3ccccc3C(=O)C1C2c1ccc(F)cc1 (stereo unspecified)	none
Cn1c(=O)c2c(nc(NCc3ccco3)n2C)n(C)c1=O	none
CCOc1ccc(C2C(C(=O)OCc3ccccc3)=C(C)NC3=C2C(=O)CC(C)(C)C3)cc1OC (stereo unspecified)	none
NC(=O)Cn1cc(C(=O)c2ccco2)c2ccccc21	none
O=C(ON(C(=O)c1ccc(F)cc1)C1C2CC3CC(C2)CC1C3)c1ccc(F)cc1 (stereo unspecified)	none
Oc1ccccc1C1=NN2C(C1)c1cc(Cl)ccc1OC2c1cccnc1 (stereo unspecified)	none
CC(OC(=O)c1cccc(N2C(=O)C3CC=CC(C)C3C2=O)c1)C(=O)c1ccccc1 (stereo unspecified)	none
COc1ccc(N2C(=O)C3C4c5ccccc5C(CO)(c5ccccc54)C3C2=O)cc1 (stereo unspecified)	none
O=C(O)c1coc2c1/C(=N/N1CCCCC1)CCC2	none
CCCOc1nc2c(c(=O)n(C)c(=O)n2C)n1C(C)c1ccccc1 (stereo unspecified)	Dicer processing 3.5
COc1ccc(C(=O)c2c(C)oc3ccc(O)c(CN(C)C)c23)cc1	none
Cc1nc(C(F)(F)F)ccc1C(=O)N1CCSCC1	none
O=C(N=S1CCN(S(=O)(=O)c2ccc(Cl)cc2)CC1)Nc1ccc(Cl)cc1	none
Cn1c(=O)[nH]c(=O)c2c1nc(NCCO)n2CC(O)COc1ccccc1 (stereo unspecified)	none
COc1ccc(Cn2c(=O)c3[nH]cnc3n(-c3ccccc3S(C)=O)c2=O)cc1 (stereo unspecified)	none
O=C1CC(c2ccccc2)CC(O)=C1C=Nc1ccccc1Cl (stereo unspecified)	none
O=C(CC1(O)C(=O)Nc2ccccc21)c1ccc2ccccc2c1 (stereo unspecified)	Dicer processing 4.4
COc1ccc(CNCc2cc(OC)ccc2OC)cc1	none
CCCOc1ccc(C2c3c(oc4ccccc4c3=O)C(=O)N2c2ccccn2)cc1OCC (stereo unspecified)	Dicer processing 4.4
COc1cccc(C2Oc3c(OC)cccc3C3CC(c4cc(OC)ccc4O)=NN32)c1 (stereo unspecified)	none
Cc1c(NC(=O)COC(=O)CN2C(=O)C(=O)c3ccccc32)c(=O)n(-c2ccccc2)n1C	Dicer processing 3.8
CCOC(=O)/C(C#N)=C/c1ccc([N+](=O)[O-])s1	none
COc1ccc(C2Oc3ccccc3C3CC(c4ccccc4O)=NN32)cc1 (stereo unspecified)	none
CCCC(=O)N(c1ccc2oc(=O)sc2c1)S(=O)(=O)c1ccc(OC)c(OC)c1	Dicer processing 4.23
CSc1sc(C(=O)NC(=O)Nc2ccc(Cl)cc2)c2c1-c1oncc1CC2	none
O=C(CSc1nc(-c2ccco2)cc(C(F)(F)F)n1)N1CCN(c2cccc(Cl)c2)CC1	none
Cn1c2ccccc2c2nnc(SCC(=O)Nc3nnc(COc4ccccc4)s3)nc21	none
Cc1c(-c2nnnn2-c2ccccc2)cnc2ccccc12	none
O=c1cc(C(F)(F)F)[nH]c2c(Br)cccc12	none
CCOC(=O)C1=NN(c2ccc([N+](=O)[O-])cc2)C(C(=O)OCC)=NN1c1ccc([N+](=O)[O-])cc1	none
O=C(O)CCSc1ccc2ccccc2c1	none
COc1ccccc1N1C(=O)C2C3C=CC(CC3)C2C1=O (stereo unspecified)	none
COC(=O)C(O)(NC(=O)c1ccccc1Cl)C(F)(F)F (stereo unspecified)	Dicer processing 3.9
COc1ccc(C2C3=C(CCCC3=O)N=C3c4ccccc4C(=O)C32)cc1 (stereo unspecified)	Dicer processing 8.7
CCOC(=O)C(C)Oc1ccc2c(C)cc(=O)oc2c1 (stereo unspecified)	none
C#CCSc1nc(C(OC)OC)c(C(=O)OC)cc1C#N	none
CS(=O)(=O)c1nc2ccccc2s1	none
O=C1c2c(O)cccc2Cc2cccc(O)c21	none
Cc1ccccc1Cn1c(SC(C)C(=O)O)nc2c1c(=O)n(C)c(=O)n2C (stereo unspecified)	none
N/C(=N\S(=O)(=O)c1cc(Cl)sc1Cl)c1ccc(Cl)cc1	none
CC1=C(C)CC(C(=O)Nc2cccc(-c3nn(C)cc3Br)c2)C(C(=O)O)C1 (stereo unspecified)	none
S=C1C=C(N2CCCCC2)CC(c2cccs2)S1 (stereo unspecified)	Dicer processing 4.9
Cc1cc(C)c(C(=O)CC2(O)C(=O)N(C)c3ccccc32)c(C)c1 (stereo unspecified)	none
C=C(C)CC1C(=O)N(S(=O)(=O)c2ccccc2Cl)N=C1C (stereo unspecified)	none
COCCOC(=O)C1=C(C)NC2=C(C(=O)CC(C)(C)C2)C1c1cccc(OCc2ccccc2)c1 (stereo unspecified)	none
Cc1ccc(C)c(N2C(=O)C3C4c5ccccc5C(CO)(c5ccccc54)C3C2=O)c1 (stereo unspecified)	none
CCOC(=O)c1c(Nc2ccccc2OC)sc(C(=O)c2ccc(Br)cc2)c1N	none
CCOC(=O)c1cc2c(NC(=O)c3ccc(Cl)cc3)c(C(=O)OCC)sc2nc1C(F)(F)F	none
O=c1oc2cccnc2n1Cc1ccc(Cl)cc1	none
Cc1ccc(C2c3c(oc4ccc(F)cc4c3=O)C(=O)N2CCCN2CCOCC2)cc1 (stereo unspecified)	none
O=C(c1cc2n(n1)C(C(F)(F)F)CC(c1ccc(Cl)cc1)N2)N1CCCCC1 (stereo unspecified)	none
CCOC(=O)c1cc(C(N)=S)c(C)nc1C(F)(F)F	none
COC(=O)c1scc(C)c1NC(=O)CC#N	none
CCOc1ccccc1C1Nc2ccc(C)cc2-c2cc(C)nn21 (stereo unspecified)	Dicer processing 4.1
Cc1cccc2[nH]c(SCc3ccccc3F)nc12	none
CCOC(=O)C1CCN(C(=O)N2c3ccccc3Sc3ccccc32)CC1	Dicer processing 4.8
Cc1nnc(NC(=O)CCCC(=O)O)s1	Dicer processing 3.7
COc1ccc(N2C(=O)C3ON(c4ccccc4)C(c4cc(Br)ccc4O)C3C2=O)cc1 (stereo unspecified)	none
O=C(O)c1c2ccccc2nc2ccccc12	none
Cc1cccn2cc(-c3cccc(S(=O)(=O)N(C)C)c3)nc12	none

Source: PubChem
